# Assay results from PubChem BioAssay.
# Activity calls are given as the source filed them.
# Columns and labels:
# [1] = tested on: Plasmodium falciparum Sir2 (PF13_0152, Sir2A); assay: pfSir2 binders on small-molecule microarrays, primary screen, biochemical, small-molecule microarray, 635 nm fluorescence (AID 1098); conditions: small-molecule microarray binding, fluorescence 635 nm; higher = more signal;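 further: score merges spot fluorescence intensity with its signal-to-noise ratio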
# [2] = small-molecule microarray binders of probe aDKK1, primary screen, biochemical, biotinylated probe, 635/667 nm fluorescence (AID 1099); conditions: higher = more signal;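 further: score merges 667nm spot fluorescence with signal to noise across triplicate slides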
# [3] = small-molecule microarray binders of probe aCHRDL2, primary screen, biochemical, biotinylated probe, 635/667 nm fluorescence (AID 1100); conditions: higher = more signal
# [4] = splicing luciferase reporter signal modulators, primary screen, spliceosome inhibition project, cell-based, HEK293, splice +/- reporter (AID 1101); conditions: luminescence, 24 h, higher = more signal, called active from +8 up or from −8 down;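 further: HEK293 cells carrying a splicing-competent luciferase reporter gene; test concentration not given here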
# [5] = target: Fibroblast growth factor 10 (Homo sapiens) (UniProt O15520); assay: FGF10 binders on small-molecule microarrays, primary screen, biochemical, small-molecule microarray, 635 nm fluorescence (AID 1102); conditions: FGF10 binding, fluorescence 635 nm, higher = more signal
# [6] = tested on: glycogen synthase kinase-3 (GSK3A per assay name; protocol says GSK3B); assay: GSK3 binders on small-molecule microarrays, primary screen, biochemical, small-molecule microarray, 635 nm fluorescence, GSK3A (AID 1103); conditions: small-molecule microarray binding, fluorescence 635 nm; higher = more signal; further: the record names both GSK3A and GSK3B
# [7] = target: Epidermal growth factor receptor (Homo sapiens) (UniProt P00533); assay: EGFR binders on small-molecule microarrays, primary screen, biochemical, small-molecule microarray, 635 nm fluorescence (AID 1104); conditions: EGFR binding, higher = more signal;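 further: score merges 667 nm emission intensity with spot signal to noise over triplicate slides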
# [8] = target: Follistatin-related protein 3 (Homo sapiens) (UniProt O95633); assay: FSTL3 binders on small-molecule microarrays, primary screen, biochemical, small-molecule microarray, 635 nm fluorescence (AID 1105); conditions: FSTL3 binding, higher = more signal;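 further: score merges emission near 667 nm and signal to noise per printed spot across three slides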
# [9] = target: Dickkopf-related protein 1 (Homo sapiens) (UniProt O94907); assay: DKK1 binders on small-molecule microarrays, primary screen, biochemical, small-molecule microarray, 635 nm fluorescence scan (AID 1106); conditions: DKK1 binding, higher = more signal;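 further: score merges emission near 667 nm with signal to noise over three replicate slides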
# [10] = tested on: Inhibin beta A chain (activin A); assay: INHBA (activin A) binders on microarrays, primary screen, biochemical, small-molecule microarray, 635 nm fluorescence scan (AID 1107); conditions: small-molecule microarray binding, higher = more signal;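 further: mouse activin A protein probed at 4.33 µg/mL on printed slides; score merges bound-protein fluorescence near 667 nm with spot signal-to-noise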
# [11] = tested on: Human papillomavirus type 1a protein E7 (residues 44-93); assay: HPV1a E7 fragment binders on microarrays, primary screen, biochemical, small-molecule microarray, residues 44-93, 635 nm fluorescence (AID 1108); conditions: small-molecule microarray binding, fluorescence 635 nm; higher = more signal;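 further: E7 fragment applied at 1 µg/mL in TBST for 1 h at 4 C; score combines spot fluorescence with its signal to noise ratio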
# [12] = modulators of HCV replicon luciferase signal, primary screen, HCV replication inhibitor project, Huh7 cells, luciferase reporter (AID 1109); conditions: 48 h, higher = more signal;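 further: huh7 hepatoma cells harbouring a luciferase neomycin HCV replicon reporter; luciferase luminescence as measure of HCV replicon replication; test concentration not given here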
# [13] = target: Left-right determination factor 2 (Homo sapiens) (UniProt O00292); assay: LEFTY2 binders on small-molecule microarrays, primary screen, biochemical, small-molecule microarray, 635 nm fluorescence scan (AID 1110); conditions: LEFTY2 binding, higher = more signal
# [14] = target: Calmodulin-1 (Homo sapiens) (UniProt P0DP23); assay: CALM1 binders on microarrays, EGTA buffer, profiling panel, biochemical, small-molecule microarray, Cy5-labelled CALM1 (AID 1111); conditions: Cy5-CALM1 binding fluorescence, higher = more signal;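 further: labelled calmodulin applied in Tris saline Tween buffer holding calcium plus EGTA and DTT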
# [15] = target: Calmodulin-1 (Homo sapiens) (UniProt P0DP23); assay: calcium-bound CALM1 binders on microarrays, profiling panel, artefact control for SMM control-protein annotation, biochemical, small-molecule microarray, Cy5-labelled CALM1, plus calcium (AID 1112); conditions: Cy5-CALM1 binding fluorescence, higher = more signal;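 further: score merges spot fluorescence with signal to noise from triplicate slides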
# [16] = small-molecule microarray binders of probe aWnt5a, primary screen, biochemical, biotinylated probe, 635/667 nm fluorescence (AID 1113); conditions: higher = more signal;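 further: score merges 667 nm fluorescence intensity with signal-to-noise per printed feature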
# [17] = small-molecule microarray binders of probe aShh, primary screen, biochemical, biotinylated probe, 635/667 nm fluorescence (AID 1114); conditions: higher = more signal;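 further: probe is biotin-labelled aShh protein from a stem cell growth factor screen; measures binding of labelled protein to compounds printed on the slide; score merges feature fluorescence at 667 nm with signal-to-noise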
# [18] = small-molecule microarray binders of probe aNog, primary screen, biochemical, biotinylated probe, 635/667 nm fluorescence (AID 1115); conditions: higher = more signal;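 further: probe is biotinylated aNog protein used at 0.15 µg/mL for 1 h at 4 C; z-score combines 667 nm fluorescence of each spot with its signal to noise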
# [19] = target: Torsin-1A-interacting protein 1 (Homo sapiens) (UniProt Q5JTV8); assay: LAP1 binders from COS7 cell lysate, primary screen, small-molecule microarray, 635/667 nm fluorescence (AID 1116); conditions: COS7-hLAP1 lysate binding, 635 nm fluorescence, higher = more signal
# [20] = target: Alpha-bungarotoxin (Bungarus multicinctus) (UniProt P60615); assay: alpha-bungarotoxin binders on microarray, profiling panel, artefact control for SMM control protein annotation, biochemical, small-molecule microarray, Alexa647 label, 635/667 nm fluorescence (AID 1117); conditions: alpha-BTX-A647 binding fluorescence, higher = more signal
# Sequence of Alpha-bungarotoxin (Bungarus multicinctus) (P60615 whole entry, looked up): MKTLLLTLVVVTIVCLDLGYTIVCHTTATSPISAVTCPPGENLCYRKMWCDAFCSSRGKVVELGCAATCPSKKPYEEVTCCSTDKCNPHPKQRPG
# Sequence of Left-right determination factor 2 (Homo sapiens) (O00292 whole entry, looked up): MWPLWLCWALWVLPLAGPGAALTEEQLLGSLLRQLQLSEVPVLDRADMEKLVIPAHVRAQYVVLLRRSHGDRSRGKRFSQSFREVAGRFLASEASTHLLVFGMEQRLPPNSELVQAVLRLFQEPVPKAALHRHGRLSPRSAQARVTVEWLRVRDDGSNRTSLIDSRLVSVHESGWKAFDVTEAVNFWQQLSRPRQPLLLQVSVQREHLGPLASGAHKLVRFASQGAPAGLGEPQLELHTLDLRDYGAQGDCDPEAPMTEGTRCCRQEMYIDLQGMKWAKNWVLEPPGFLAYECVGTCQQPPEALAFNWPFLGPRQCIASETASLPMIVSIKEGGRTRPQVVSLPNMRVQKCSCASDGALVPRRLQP
# Sequence of Dickkopf-related protein 1 (Homo sapiens) (O94907 whole entry, looked up): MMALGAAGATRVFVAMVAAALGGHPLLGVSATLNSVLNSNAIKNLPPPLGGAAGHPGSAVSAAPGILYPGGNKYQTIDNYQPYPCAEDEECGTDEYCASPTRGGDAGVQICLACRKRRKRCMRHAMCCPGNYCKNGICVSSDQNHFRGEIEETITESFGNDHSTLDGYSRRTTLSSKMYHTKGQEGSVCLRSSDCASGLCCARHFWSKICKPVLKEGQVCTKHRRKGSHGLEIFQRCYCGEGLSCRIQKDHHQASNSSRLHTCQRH
# Sequence of Fibroblast growth factor 10 (Homo sapiens) (O15520 whole entry, looked up): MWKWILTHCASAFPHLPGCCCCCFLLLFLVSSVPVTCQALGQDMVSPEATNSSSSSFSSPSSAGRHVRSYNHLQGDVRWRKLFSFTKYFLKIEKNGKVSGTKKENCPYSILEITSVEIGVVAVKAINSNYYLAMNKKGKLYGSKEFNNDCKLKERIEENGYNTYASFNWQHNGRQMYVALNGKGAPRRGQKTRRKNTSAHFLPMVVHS
# Sequence of Epidermal growth factor receptor (Homo sapiens) (P00533 whole entry, looked up): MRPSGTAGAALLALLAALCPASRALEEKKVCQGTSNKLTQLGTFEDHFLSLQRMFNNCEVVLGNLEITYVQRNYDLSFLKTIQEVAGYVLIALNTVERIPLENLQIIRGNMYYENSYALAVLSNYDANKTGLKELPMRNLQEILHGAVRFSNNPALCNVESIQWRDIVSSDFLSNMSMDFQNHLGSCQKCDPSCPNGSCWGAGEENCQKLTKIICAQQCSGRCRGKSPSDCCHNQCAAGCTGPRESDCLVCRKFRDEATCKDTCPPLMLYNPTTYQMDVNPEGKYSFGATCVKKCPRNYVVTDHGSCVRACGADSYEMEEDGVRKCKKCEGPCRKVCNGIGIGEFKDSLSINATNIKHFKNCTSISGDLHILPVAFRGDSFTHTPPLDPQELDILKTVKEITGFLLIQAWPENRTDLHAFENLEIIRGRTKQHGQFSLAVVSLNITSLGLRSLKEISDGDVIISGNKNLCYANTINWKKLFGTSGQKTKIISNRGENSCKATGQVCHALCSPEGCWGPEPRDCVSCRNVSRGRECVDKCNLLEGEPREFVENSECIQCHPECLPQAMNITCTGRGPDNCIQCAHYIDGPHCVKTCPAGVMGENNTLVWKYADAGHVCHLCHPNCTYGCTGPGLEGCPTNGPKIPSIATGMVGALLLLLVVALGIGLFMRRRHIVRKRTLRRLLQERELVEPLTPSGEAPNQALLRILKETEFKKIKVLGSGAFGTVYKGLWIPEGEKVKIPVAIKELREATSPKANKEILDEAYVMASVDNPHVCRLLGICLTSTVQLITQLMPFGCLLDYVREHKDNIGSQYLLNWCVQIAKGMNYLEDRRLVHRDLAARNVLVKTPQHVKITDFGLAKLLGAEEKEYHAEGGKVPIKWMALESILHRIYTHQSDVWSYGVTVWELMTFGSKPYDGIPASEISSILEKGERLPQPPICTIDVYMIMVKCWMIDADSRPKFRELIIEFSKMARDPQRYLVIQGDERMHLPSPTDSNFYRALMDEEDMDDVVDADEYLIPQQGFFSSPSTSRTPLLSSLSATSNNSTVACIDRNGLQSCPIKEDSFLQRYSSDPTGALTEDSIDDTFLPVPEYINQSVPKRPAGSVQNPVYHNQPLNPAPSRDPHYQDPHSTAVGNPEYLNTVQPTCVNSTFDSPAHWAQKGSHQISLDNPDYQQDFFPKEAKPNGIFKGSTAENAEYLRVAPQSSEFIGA
# Sequence of Torsin-1A-interacting protein 1 (Homo sapiens) (Q5JTV8 whole entry, looked up): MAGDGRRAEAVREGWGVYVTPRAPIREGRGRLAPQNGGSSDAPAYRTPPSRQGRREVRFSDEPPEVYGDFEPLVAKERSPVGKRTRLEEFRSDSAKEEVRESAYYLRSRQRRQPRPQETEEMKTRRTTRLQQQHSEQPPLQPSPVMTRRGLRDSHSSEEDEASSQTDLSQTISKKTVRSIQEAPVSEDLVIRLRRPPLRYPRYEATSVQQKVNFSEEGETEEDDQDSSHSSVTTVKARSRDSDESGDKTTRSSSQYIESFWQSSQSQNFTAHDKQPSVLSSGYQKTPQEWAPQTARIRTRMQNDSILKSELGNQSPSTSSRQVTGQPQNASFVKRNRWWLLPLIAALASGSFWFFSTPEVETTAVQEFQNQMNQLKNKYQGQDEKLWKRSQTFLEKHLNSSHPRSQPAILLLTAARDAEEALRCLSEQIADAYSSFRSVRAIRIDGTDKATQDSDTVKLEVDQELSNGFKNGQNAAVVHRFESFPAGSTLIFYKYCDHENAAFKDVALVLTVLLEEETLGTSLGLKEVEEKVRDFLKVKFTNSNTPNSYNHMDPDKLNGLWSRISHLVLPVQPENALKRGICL
# Sequence of Follistatin-related protein 3 (Homo sapiens) (O95633 whole entry, looked up): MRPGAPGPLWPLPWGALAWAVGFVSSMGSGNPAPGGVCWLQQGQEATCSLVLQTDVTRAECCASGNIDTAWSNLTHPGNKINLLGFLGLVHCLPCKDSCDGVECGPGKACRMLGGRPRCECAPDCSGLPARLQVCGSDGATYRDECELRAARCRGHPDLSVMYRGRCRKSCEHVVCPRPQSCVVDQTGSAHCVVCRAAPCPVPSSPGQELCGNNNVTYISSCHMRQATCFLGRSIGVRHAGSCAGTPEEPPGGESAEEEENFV
Structure (SMILES),composite z-score [1],composite z-score [2],composite z-score [3],z-score [4],composite z-score [5],composite z-score [6],composite z-score [7],composite z-score [8],composite z-score [9],composite z-score [10],composite z-score [11],z-score [12],composite z-score [13],composite z-score [14],composite z-score [15],composite z-score [16],composite z-score [17],composite z-score [18],composite z-score [19],composite z-score [20]
C=CC[C@@]1(C(=O)N(C)C)N=C(c2ccc(OCCCO)cc2)O[C@@H]1c1ccccc1N=[N+]=[N-],1.59,1.33,1.35,-1.2 (inactive),0.826,1.2,0.145,0.884,0.368,0.636,0.608,-1.08,0.232,2.66,1.03,0.0597,0.613,2.21,2.7,2.95
CC(C)N1C(=O)[C@@]2(Cc3ccccc31)c1ccccc1C(=O)N(C1CCCCC1)[C@H]2c1ccc(CO)cc1,1.15,-0.307,-0.194,0.0789 (inactive),0.206,0.856,0.507,1.17,0.788,0.899,0.683,-1.26,0.0232,-0.435,-0.56,-0.063,-0.195,-0.399,0.103,0.284
O=C1O[C@@H](c2ccccc2)[C@@H](c2ccccc2)N2[C@@H](c3ccccc3OCCO)[C@]3(C(=O)Nc4ccc(C#CC5=CCCCC5)cc43)[C@@H](C(=O)Nc3nc4ccccc4s3)[C@H]12,1.5,0.0826,-0.0401,-0.459 (inactive),1.32,1.29,0.463,1.23,0.619,0.137,1.4,-2.52,0.501,1.32,0.337,-0.0084,0.356,-0.167,0.705,1.32
C#CCNC(=O)[C@H](Cc1ccccc1)NC(=O)CCC(=O)O,-0.759,-0.397,-0.205,-0.222 (inactive),-0.688,-1.14,-0.659,-1.22,-0.447,0.735,-0.665,-0.25,-0.0677,-1.48,-0.834,-0.12,-0.214,-0.501,0.409,-0.368
CC(=O)n1cc(C(O)C2C=CC3C(=O)N(C)C(=O)C3N2Nc2ccccc2)c2ccccc21 (stereo not given),0.511,0.906,1.18,1.45 (inactive),1.17,0.292,1.27,1.4,1.02,1.79,1.35,-0.581,0.532,0.202,-0.53,0.105,0.494,0.578,1.36,1.18
